Measurements: the supplement of paper PMC3334620
The full ranking holds about 33,000 sequences; the median of “E-score (-0.5 to 0.5)” is about -0.036, and the highest 2% start at about 0.37. For the sample, the highest values were picked, then their nearest neighbours and some sequences at random.

Molecular target: T1, Yer064c (UniProt P40041)
T1 sequence: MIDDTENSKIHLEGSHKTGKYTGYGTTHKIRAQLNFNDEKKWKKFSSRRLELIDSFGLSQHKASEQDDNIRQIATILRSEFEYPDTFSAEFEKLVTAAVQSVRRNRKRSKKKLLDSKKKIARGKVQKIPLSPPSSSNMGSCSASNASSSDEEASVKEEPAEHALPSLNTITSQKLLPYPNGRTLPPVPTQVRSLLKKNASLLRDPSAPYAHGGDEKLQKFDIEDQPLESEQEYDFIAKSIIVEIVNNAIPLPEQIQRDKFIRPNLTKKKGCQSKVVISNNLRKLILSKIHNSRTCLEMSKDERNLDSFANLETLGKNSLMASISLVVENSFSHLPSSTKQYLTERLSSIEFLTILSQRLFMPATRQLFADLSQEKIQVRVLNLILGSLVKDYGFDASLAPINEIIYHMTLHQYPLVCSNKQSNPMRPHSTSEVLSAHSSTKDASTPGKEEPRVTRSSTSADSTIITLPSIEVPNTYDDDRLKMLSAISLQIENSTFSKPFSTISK
Assay: PBM E-score (8-mer binding enrichment) (E-score (-0.5 to 0.5)); higher = stronger / more preferred TF binding
Settings: protein concentration: 200 nM; construct: GST-full length
Description: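 Universal 'all 10-mer' protein binding microarrays (Agilent AMADID 015681) probed with GST-tagged S. cerevisiae TFs (full-length or DBD) made by in vitro transcription/translation (PURExpress), about 100-200 nM. Bound TF was detected with fluorescent anti-GST. Each ungapped 8-mer (which stands for itself and its reverse complement) is scored by the PBM enrichment score (E-score), a modified Wilcoxon-Mann-Whitney statistic from -0.5 to +0.5, computed with the Universal PBM Analysis Suite. Scale: above 0.35 generally sequence-specific binding.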

Sequence | PBM E-score
GTGTTCAA | 0.0916
GATTCCGA | 0.276
GGTGACGA | -0.0961
CCGGCTGA | 0.165
CCGTCACC | -0.189
GAGTCTGC | 0.312
AAGGGATG | -0.176
AAGTAGTA | 0.0556
CTTAGGCC | -0.115
CCTGACTA | 0.461
AATCAGCG | 0.344
CATGAATA | 0.178
AGACTCGC | 0.336
ACTCGTAT | 0.107
CCTTAGAC | 0.063
AGAGGCGG | -0.16
AGCGGTCA | -0.0499
AGGTCATC | 0.18
GTTAGTCA | 0.49
CGACTATC | 0.359
GAAGAGTC | 0.426
ACGAGTCA | 0.48
CACTCTGC | -0.0532
AGACCAGG | -0.166
GAAGATCA | 0.02

Sequence | PBM E-score
AGATTCCA | 0.0276
AAGCGACT | 0.369
AAGTCCTA | 0.186
GACTCCTA | 0.443
AGTCAAGA | 0.414
AGGCGACC | -0.191
ATACTCAA | 0.239
CGCGTTCA | 0.0376
GCTCACAA | 0.0192
ACTTGACG | -0.0474
CTATCGGC | -0.0556
GTTGACAA | -0.00857
CCAGAATC | 0.0913
ACAGACTC | 0.269
ATATCATA | 0.00064
AGGACTAT | 0.31
GACTAGGA | 0.376
ACCGCGGG | 0.0814
ACCGAGTC | 0.377
CCACTCTA | 0.0684
ATGAATCA | 0.48
GACTAGGC | 0.297
ATAGAGTG | 0.00994
ACTGTGAT | 0.165
CCGCGTTC | -0.274

Sequence | PBM E-score
AGTGACTA | 0.469
TAACTCAA | 0.263
GGGAATAA | -0.128
CCTACCCA | -0.0884
AGAGGTGC | -0.25
AACGTATT | -0.12
AATCACAT | 0.398
GAATGCTA | -0.277
AGTCATGC | 0.487
CCGACTGA | 0.192
TGACTACA | 0.476
CAGTCACA | 0.42
AACATTAA | -0.00496
TCGAATAA | -0.00971
GGGCAAGA | -0.0907
ACATCTGG | -0.137
ATTTTCAG | -0.135
AAATGATT | 0.437
CATCCACC | -0.0348
GCGGTTAC | 0.0193
CGAGTCTA | 0.132
ACACACTG | 0.0265
GATGAATA | 0.176
ACCTGACC | -0.13
CTGCTAAA | -0.141

Sequence | PBM E-score
CCGTACAG | -0.123
CGTGGACA | -0.323
AGTCCTAT | 0.306
CACTTGCG | -0.0335
CACGACGC | -0.163
TGTCTTAA | -0.0134
CAAGACTA | 0.329
GACTCACA | 0.472
TAATCATA | 0.457
ACTCATAC | 0.393
CCGACTCC | 0.339
ACTCAGAG | 0.302
TAAGACCA | 0.112
AAGTCACG | 0.433
AAAGTCGT | 0.258
GCTAAAAA | 0.0668
GAGTCGGA | 0.395
CGAGTCAC | 0.477
CTTGACAA | 0.113
AGCGCGGG | 0.00652
AGTCATTG | 0.475
CTAGAAAC | 0.0516
CCGACTAA | 0.358
TACTCTGA | 0.156
CCCGTGCC | -0.103

Sequence | PBM E-score
CGTCAAAA | -0.0525
ACGACGCC | -0.211
ACTAACAC | 0.315
ATTAGTCG | 0.41
ATTGAGTG | 0.149
CTGATTCA | 0.45
CATAGGCC | -0.158
CTCTCGGA | 0.144
ATACTCAG | 0.214
CACTCGCC | -0.0244
TGCCCCAA | 0.0126
AAACTGAG | 0.144
AGTCGATG | 0.249
AAAGAGTT | 0.219
ATGCTAGA | -0.0387
ATTGTACA | 0.0112
AGCCTAGC | -0.166
AACAACAT | -0.0999
ATTGAATG | 0.167
GACTACAA | 0.402
GACTAACA | 0.449
TGAGCTAA | 0.189
CGTCACCA | -0.0242
CGAGTCGA | 0.271
CAGACACG | -0.14

Sequence | PBM E-score
CTTACTCC | 0.128
AGCGAATA | 0.0298
CCGAATCA | 0.348
AAGACTGC | 0.137
GCCTGGGA | -0.343
TAGGGCGA | 0.0759
CGACTAAG | 0.399
ATTGACAA | 0.0616
CGCCCGAC | -0.0703
ACATGACA | 0.155
AGTCTTAT | 0.383
CGTGATAA | 0.0558
AGAGTACA | 0.171
AATCATTC | 0.417
GGAGTCAA | 0.431
ACGCATGA | 0.146
GGGAGTAA | 0.00383
TACTAGGA | 0.0896
CAGACTGC | 0.0507
CAACGTGC | -0.137
CAGATTCA | 0.157
ACAAGTCT | 0.0793
CCACTCAG | 0.0632
CTCGTAAC | 0.0792
GACTCTAC | 0.38

Sequence | PBM E-score
TACTCCGA | 0.0904
AATGAGAC | 0.257
AATCCAGC | -0.149
TACAGTCA | 0.418
CTCGGCCC | -0.206
CCTGATTA | 0.344
ACTCCACG | 0.0785
CTCTCGAC | -0.0566
ACGAACGT | -0.129
GAGACTGA | 0.28
TGAGTCCA | 0.397
ACTCAAAT | 0.294
GCTACGAA | -0.0422
GGTCAGAA | -0.00031
TAATCAGA | 0.35
AGGATTCC | 0.0611
GAGAGTCA | 0.481
ACTCACGA | 0.388
ATTCATGC | 0.137
AGGAGTCA | 0.486
CATGAGAC | 0.322
AGACTACC | 0.354
CGTCACAA | -0.0973
AACAGTCG | 0.209
CCGTAGGC | -0.119

Sequence | PBM E-score
ATAGAACC | 0.0363
ACTCTCAG | 0.125
CAAGCCAG | -0.139
CATGATAA | 0.12
ATTTAGTA | 0.253
TCGACTAA | 0.373
CGTCGTAC | -0.0504
TCGTCAGA | -0.15
AGTCAACT | 0.424
AGTAATCA | 0.415
AAATGAGC | 0.058
CACAACTG | -0.113
AACTCTCG | -0.105
CACTCGAC | -0.0515
GGTACTCA | 0.381
AGGTCACC | 0.00721
GGGAGCCA | -0.00881
ACGACTGC | 0.19
CAGAAGGA | -0.151
CGGCCCGA | -0.157
ATTTAGGG | -0.0441
GAAGGATC | -0.0298
AGAAGTCA | 0.43
TGTGCTAA | 0.0249
AACTCTGA | 0.186

Sequence | PBM E-score
ATGAATCC | 0.253
ATTCACCG | 0.0472
AGTTTCTC | -0.105
AAGACTTA | 0.33
GAGACTAC | 0.36
TATAGTCA | 0.467
ACTCAGCT | 0.216
CACTCCAC | 0.0622
GTGATTCA | 0.474
CTTATCCC | -0.147
CACCGCAA | -0.0119
AGGACTTG | 0.0575
ACATCATC | 0.212
GACTAAGC | 0.42
CTTTAGTA | 0.14
CTGCACCC | -0.223
AAGAGTCA | 0.489
TTGGCCAA | -0.142
AGGGACTA | 0.222
AGCAGAAA | -0.0226
GACGACGC | -0.226
AGACATAT | 0.137
AATGATAA | 0.0741
